Measurements: PubChem BioAssay (NCI)
About 83,000 compounds went through this panel and 20% of them were active in at least one assay; those are over-represented in the sample as a whole.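 Cell lines were cultured in 96-well plates, exposed to a single compound concentration, and assessed for percent growth 48 hours later.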 Unmarked numbers belong to inactive results. How the source made its calls: active means growth percent below 10; inactive means the rest.

These compounds were tested on HL-60(TB) leukemia (assay: NCI-60 one-dose screen, 48 h (100 = growth as untreated, 0 = no growth, -100 = all killed)). Details: 10 µM unless noted.

SMILES	growth [%]
CCCCc1nc2c(N)nc3ccccc3c2n1Cc1cccc(CN)c1	11.9
NC(=O)c1c(NC(=O)c2cccc(OC(F)(F)F)c2)sc2c1CCC(=O)C2	60
Oc1ccc(-c2nc3ccc(/C(=N\N=C\c4ccc(Cl)cc4)c4ccccc4)cc3[nH]2)cc1	27.5
